From PMC11006913
Where a chain is given by its changes, count along the chain named.

What was measured:
Test in all cases: PBM; 200 nM protein, PBS
Conditions in all cases: dsDNA, one strand shown
SIX6 [1] = target: T1, SIX6 (Homo sapiens, UniProt O95475 114-200, L167I)
T1 sequence: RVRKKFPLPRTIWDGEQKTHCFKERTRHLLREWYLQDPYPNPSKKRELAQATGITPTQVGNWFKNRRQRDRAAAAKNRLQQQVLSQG

SIX6 [2] = target: T2, SIX6 (Homo sapiens, UniProt O95475 114-200, L143V)
T2 sequence: T1 sequence with L30V, I54L

SIX6 [3] = target: T3, SIX6 (Homo sapiens, UniProt O95475 114-200, H141N)
T3 sequence: T1 sequence with H28N, I54L

SIX6 [4] = target: T4, SIX6 (Homo sapiens, UniProt O95475 114-200, T165P)
T4 sequence: T1 sequence with T52P, I54L

SIX6 [5] = target: T5, SIX6 (Homo sapiens, UniProt O95475 114-200, L167M)
T5 sequence: T1 sequence with I54M

SIX6 [6] = target: T6, SIX6 (Homo sapiens, UniProt O95475 114-200, L143M)
T6 sequence: T1 sequence with L30M, I54L

SIX6 [7] = target: T7, SIX6 (Homo sapiens, UniProt O95475 114-200, L143I)
T7 sequence: T1 sequence with L30I, I54L

SIX6 [8] = target: T8, SIX6 (Homo sapiens, UniProt O95475 114-200, T165G)
T8 sequence: T1 sequence with T52G, I54L

SIX6 [9] = target: T9, SIX6 (Homo sapiens, UniProt O95475 114-200, T139Q)
T9 sequence: T1 sequence with T26Q, I54L

SIX6 [10] = target: T10, SIX6 (Homo sapiens, UniProt O95475 114-200, T165A)
T10 sequence: T1 sequence with T52A, I54L

SIX6 [11] = target: T11, SIX6 (Homo sapiens, UniProt O95475 114-200, L167V)
T11 sequence: T1 sequence with I54V

SIX6 [12] = target: T12, SIX6 (Homo sapiens, UniProt O95475 114-200)
T12 sequence: T1 sequence with I54L

SIX6 [13] = target: T13, SIX6 (Homo sapiens, UniProt O95475 114-200, T165I)
T13 sequence: T1 sequence with T52I, I54L

Row | Sequence | binding signal (SIX6 [1]) | binding signal (SIX6 [2]) | binding signal (SIX6 [3]) | binding signal (SIX6 [4]) | binding signal (SIX6 [5]) | binding signal (SIX6 [6]) | binding signal (SIX6 [7]) | binding signal (SIX6 [8]) | binding signal (SIX6 [9]) | binding signal (SIX6 [10]) | binding signal (SIX6 [11]) | binding signal (SIX6 [12]) | binding signal (SIX6 [13])
1 | AGTTCGGG | 8.99 upbm affinity estimate (log intensity, higher = more binding, comparable within an allelic series) | 9 upbm affinity estimate (log intensity, higher = more binding, comparable within an allelic series) | 8.96 upbm affinity estimate (log intensity, higher = more binding, comparable within an allelic series) | 9.14 upbm affinity estimate (log intensity, higher = more binding, comparable within an allelic series) | 9.03 upbm affinity estimate (log intensity, higher = more binding, comparable within an allelic series) | 9.18 upbm affinity estimate (log intensity, higher = more binding, comparable within an allelic series) | 9.05 upbm affinity estimate (log intensity, higher = more binding, comparable within an allelic series) | 9.12 upbm affinity estimate (log intensity, higher = more binding, comparable within an allelic series) | 9.14 upbm affinity estimate (log intensity, higher = more binding, comparable within an allelic series) | 8.95 upbm affinity estimate (log intensity, higher = more binding, comparable within an allelic series) | 8.74 upbm affinity estimate (log intensity, higher = more binding, comparable within an allelic series) | 9.05 upbm affinity estimate (log intensity, higher = more binding, comparable within an allelic series) | 8.91 upbm affinity estimate (log intensity, higher = more binding, comparable within an allelic series)
2 | CCGGGGCC | 9.14 upbm affinity estimate (log intensity, higher = more binding, comparable within an allelic series) | 8.96 upbm affinity estimate (log intensity, higher = more binding, comparable within an allelic series) | 9.12 upbm affinity estimate (log intensity, higher = more binding, comparable within an allelic series) | 8.97 upbm affinity estimate (log intensity, higher = more binding, comparable within an allelic series) | 9.04 upbm affinity estimate (log intensity, higher = more binding, comparable within an allelic series) | 9.04 upbm affinity estimate (log intensity, higher = more binding, comparable within an allelic series) | 9.01 upbm affinity estimate (log intensity, higher = more binding, comparable within an allelic series) | 9.1 upbm affinity estimate (log intensity, higher = more binding, comparable within an allelic series) | 9.26 upbm affinity estimate (log intensity, higher = more binding, comparable within an allelic series) | 9.1 upbm affinity estimate (log intensity, higher = more binding, comparable within an allelic series) | 9.05 upbm affinity estimate (log intensity, higher = more binding, comparable within an allelic series) | 9.09 upbm affinity estimate (log intensity, higher = more binding, comparable within an allelic series) | 9.09 upbm affinity estimate (log intensity, higher = more binding, comparable within an allelic series)
3 | GCCGCGGC | 9.02 upbm affinity estimate (log intensity, higher = more binding, comparable within an allelic series) | 8.88 upbm affinity estimate (log intensity, higher = more binding, comparable within an allelic series) | 8.98 upbm affinity estimate (log intensity, higher = more binding, comparable within an allelic series) | 9.04 upbm affinity estimate (log intensity, higher = more binding, comparable within an allelic series) | 8.87 upbm affinity estimate (log intensity, higher = more binding, comparable within an allelic series) | 9.03 upbm affinity estimate (log intensity, higher = more binding, comparable within an allelic series) | 8.95 upbm affinity estimate (log intensity, higher = more binding, comparable within an allelic series) | 9.01 upbm affinity estimate (log intensity, higher = more binding, comparable within an allelic series) | 9.14 upbm affinity estimate (log intensity, higher = more binding, comparable within an allelic series) | 8.95 upbm affinity estimate (log intensity, higher = more binding, comparable within an allelic series) | 9.01 upbm affinity estimate (log intensity, higher = more binding, comparable within an allelic series) | 9 upbm affinity estimate (log intensity, higher = more binding, comparable within an allelic series) | 8.83 upbm affinity estimate (log intensity, higher = more binding, comparable within an allelic series)
4 | CGCGCCGC | 9.05 upbm affinity estimate (log intensity, higher = more binding, comparable within an allelic series) | 9.06 upbm affinity estimate (log intensity, higher = more binding, comparable within an allelic series) | 9.06 upbm affinity estimate (log intensity, higher = more binding, comparable within an allelic series) | 9.04 upbm affinity estimate (log intensity, higher = more binding, comparable within an allelic series) | 9.05 upbm affinity estimate (log intensity, higher = more binding, comparable within an allelic series) | 9.02 upbm affinity estimate (log intensity, higher = more binding, comparable within an allelic series) | 9.02 upbm affinity estimate (log intensity, higher = more binding, comparable within an allelic series) | 9.01 upbm affinity estimate (log intensity, higher = more binding, comparable within an allelic series) | 9.07 upbm affinity estimate (log intensity, higher = more binding, comparable within an allelic series) | 9.12 upbm affinity estimate (log intensity, higher = more binding, comparable within an allelic series) | 9.02 upbm affinity estimate (log intensity, higher = more binding, comparable within an allelic series) | 9.09 upbm affinity estimate (log intensity, higher = more binding, comparable within an allelic series) | 9.04 upbm affinity estimate (log intensity, higher = more binding, comparable within an allelic series)
5 | ACATATCA | 11.3 upbm affinity estimate (log intensity, higher = more binding, comparable within an allelic series) | 10.4 upbm affinity estimate (log intensity, higher = more binding, comparable within an allelic series) | 11.3 upbm affinity estimate (log intensity, higher = more binding, comparable within an allelic series) | 9.99 upbm affinity estimate (log intensity, higher = more binding, comparable within an allelic series) | 10.7 upbm affinity estimate (log intensity, higher = more binding, comparable within an allelic series) | 11.1 upbm affinity estimate (log intensity, higher = more binding, comparable within an allelic series) | 10.4 upbm affinity estimate (log intensity, higher = more binding, comparable within an allelic series) | 11.3 upbm affinity estimate (log intensity, higher = more binding, comparable within an allelic series) | 11.3 upbm affinity estimate (log intensity, higher = more binding, comparable within an allelic series) | 11.2 upbm affinity estimate (log intensity, higher = more binding, comparable within an allelic series) | 11.1 upbm affinity estimate (log intensity, higher = more binding, comparable within an allelic series) | 11.1 upbm affinity estimate (log intensity, higher = more binding, comparable within an allelic series) | 11.1 upbm affinity estimate (log intensity, higher = more binding, comparable within an allelic series)
6 | CCAGTGCG | 8.98 upbm affinity estimate (log intensity, higher = more binding, comparable within an allelic series) | 8.96 upbm affinity estimate (log intensity, higher = more binding, comparable within an allelic series) | 9 upbm affinity estimate (log intensity, higher = more binding, comparable within an allelic series) | 9.02 upbm affinity estimate (log intensity, higher = more binding, comparable within an allelic series) | 8.94 upbm affinity estimate (log intensity, higher = more binding, comparable within an allelic series) | 8.99 upbm affinity estimate (log intensity, higher = more binding, comparable within an allelic series) | 9.05 upbm affinity estimate (log intensity, higher = more binding, comparable within an allelic series) | 9.12 upbm affinity estimate (log intensity, higher = more binding, comparable within an allelic series) | 9.15 upbm affinity estimate (log intensity, higher = more binding, comparable within an allelic series) | 9.01 upbm affinity estimate (log intensity, higher = more binding, comparable within an allelic series) | 9.07 upbm affinity estimate (log intensity, higher = more binding, comparable within an allelic series) | 9.01 upbm affinity estimate (log intensity, higher = more binding, comparable within an allelic series) | 8.95 upbm affinity estimate (log intensity, higher = more binding, comparable within an allelic series)
